PubChem BioAssay (EPA / NIEHS)
Inconclusive results are not listed. Active and inactive are the calls of the source. Rule for the calls, unless noted: active = hit-call score of the fitted dose curve at least 0.9, where 1 is the maximum; inactive = score below 0.9.

How the values were obtained:
[1] = read-out: Interleukin-1 alpha (IL1a), IL1A (gene 3552); assay: BSK_LPS_IL1a: BioMAP Diversity Plus: LPS Assay for Interleukin-1 alpha (IL1a) Biomarker Activity (AID 2283080); conditions: primary human HUVEC with PBMC; actives raise or lower the signal
In short: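 Human umbilical vein endothelial cells co-cultured with peripheral blood mononuclear cells were LPS-stimulated and exposed to test chemicals for 24 h. IL-1 alpha was quantified by ELISA, with bidirectional curve fitting against DMSO as the negative control and baseline.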

[2] = read-out: Monocyte Chemoattractant Protein-1 (MCP1), CCL2 (gene 6347); assay: BSK_LPS_MCP1: BioMAP Diversity Plus: LPS Assay for Monocyte Chemoattractant Protein-1 (MCP1) Biomarker Activity (AID 2283081); conditions: primary human HUVEC with PBMC; actives raise or lower the signal;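 for AC50: secreted MCP-1 protein quantified by ELISA in culture supernatant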
In short: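 HUVEC plus PBMC co-culture (human primary cells, LPS system) exposed to test chemical for 24 h; MCP-1 measured by ELISA. Bidirectional curve fitting against DMSO baseline; parallel SRB total-protein staining flags overt cytotoxicity.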

[3] = BSK_LPS_PGE2: BioMAP Diversity Plus: LPS Assay for Prostaglandin E2 (PGE2) Biomarker Activity (AID 2283082); conditions: primary human HUVEC with PBMC; actives raise or lower the signal;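 for AC50: secreted prostaglandin E2 measured by ELISA in LPS-stimulated co-culture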
In short: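 HUVEC plus PBMC co-culture stimulated with LPS; secreted PGE2 quantified by ELISA 24 h after chemical dosing. Activity fitted bidirectionally against DMSO as negative control and baseline; parallel SRB total-protein staining served as cytotoxicity check.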

[4] = read-out: Macrophage colony-stimulating factor (MCSF), CSF1 (gene 1435); assay: BSK_LPS_MCSF: BioMAP Diversity Plus: LPS Assay for Macrophage colony-stimulating factor (MCSF) Biomarker Activity (AID 2283083); conditions: primary human HUVEC with PBMC; actives raise or lower the signal
In short: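 Human umbilical vein endothelial cells co-cultured with peripheral blood mononuclear cells were exposed to compound for 24 h. M-CSF levels were measured by ELISA, and bidirectional curve fitting used DMSO as the negative control and baseline.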

[5] = read-out: Tissue Factor, F3 (gene 2152); assay: BSK_LPS_TissueFactor: BioMAP Diversity Plus: LPS Assay for Tissue Factor Biomarker Activity (AID 2283084); conditions: primary human HUVEC with PBMC; actives raise or lower the signal
In short: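 Human umbilical vein endothelial cells co-cultured with peripheral blood mononuclear cells were dosed and stimulated with LPS. Cell-surface CD142 was quantified by ELISA at 24 h. Activity was fitted bidirectionally against DMSO baseline.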

[6] = read-out: Tumor necrosis factor (Homo sapiens) (UniProt P01375); assay: BSK_LPS_TNFa: BioMAP Diversity Plus: LPS Assay for Tumour Necrosis Factor alpha (TNFa) Biomarker Activity (AID 2283085); conditions: primary human HUVEC with PBMC; actives raise or lower the signal
In short: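 Human umbilical vein endothelial cells co-cultured with PBMC were exposed to test chemical and TNFa measured by ELISA 24 h after dosing. Bidirectional curve fitting was done relative to DMSO as negative control and baseline.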

[7] = read-out: Vascular cell adhesion molecule 1 (VCAM1), VCAM1 (gene 7412); assay: BSK_LPS_VCAM1: BioMAP Diversity Plus: LPS Assay for Vascular cell adhesion molecule 1 (VCAM1) Biomarker Activity (AID 2283086); conditions: primary human HUVEC with PBMC; actives raise or lower the signal
In short: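 Human umbilical vein endothelial cells co-cultured with peripheral blood mononuclear cells under LPS stimulation were exposed to test chemical for 24 h. VCAM-1 levels were then measured by ELISA, with bidirectional curve fitting relative to DMSO as negative control and baseline.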

[8] = read-out: CD38, CD38 (gene 952); assay: BSK_SAg_CD38: BioMAP Diversity Plus: SAg Assay for CD38 Biomarker Activity (AID 2283087); conditions: primary human HUVEC with PBMC; actives raise or lower the signal
In short: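 Fluorescence ELISA of cell-surface CD38 served as the read-out, with either increase or decrease fitted against DMSO controls. Cells were a human umbilical vein endothelium plus PBMC co-culture under SEB/TSST-1 stimulation, measured 24 h after dosing.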

[9] = read-out: CD40, CD40 (gene 958); assay: BSK_SAg_CD40: BioMAP Diversity Plus: SAg Assay for CD40 Biomarker Activity (AID 2283088); conditions: primary human HUVEC with PBMC; actives raise or lower the signal
In short: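 Human umbilical vein endothelial cells co-cultured with PBMC; CD40 levels measured by ELISA with fluorescence read-out 24 h after chemical dosing. Gain or loss of signal fitted bidirectionally against DMSO baseline.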

[10] = read-out: CD69, CD69 (gene 969); assay: BSK_SAg_CD69: BioMAP Diversity Plus: SAg Assay for CD69 Biomarker Activity (AID 2283089); conditions: primary human HUVEC with PBMC; actives raise or lower the signal;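 for AC50: cell surface CD69 protein quantified by ELISA with fluorescence detection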
In short: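 Primary human vascular co-culture (umbilical vein endothelium with peripheral blood mononuclear cells) exposed to test chemical for 24 h. CD69 levels quantified by fluorescence ELISA; DMSO served as negative control for bidirectional fitting.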

[11] = read-out: Monocyte Chemoattractant Protein-1 (MCP1), CCL2 (gene 6347); assay: BSK_SAg_MCP1: BioMAP Diversity Plus: SAg Assay for Monocyte Chemoattractant Protein-1 (MCP1) Biomarker Activity (AID 2283090); conditions: primary human HUVEC with PBMC; actives raise or lower the signal
In short: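 MCP-1 levels in the endothelial–PBMC SAg co-culture were quantified by ELISA at 24 h post-dosing; both increases and decreases versus DMSO scored. Cytotoxicity monitored by SRB total protein in parallel cultures.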

[12] = read-out: E-selectin (Homo sapiens) (UniProt P16581); assay: BSK_SAg_Eselectin: BioMAP Diversity Plus: SAg Assay for Eselectin Biomarker Activity (AID 2283091); conditions: primary human HUVEC with PBMC; actives raise or lower the signal
In short: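 HUVEC co-cultured with PBMC, compound dosed then read at 24 h; E-selectin measured by ELISA. Activity fitted bidirectionally against DMSO as negative control and baseline.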

[13] = read-out: Monokine induced gamma interferon (MIG), CXCL9 (gene 4283); assay: BSK_SAg_MIG: BioMAP Diversity Plus: SAg Assay for Monokine induced gamma interferon (MIG) Biomarker Activity (AID 2283092); conditions: primary human HUVEC with PBMC; actives raise or lower the signal
In short: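 Endothelial cells and PBMC were co-cultured, exposed to test chemicals, and sampled 24 h later. MIG was measured by ELISA, and responses were fitted in both directions relative to DMSO.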

[14] = BSK_SAg_PBMCCytotoxicity: PBMC Cytotoxicity Assessment in the BioMAP Diversity Plus: SAg Assay (AID 2283093); conditions: primary human HUVEC with PBMC;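 note: PBMC viability measured as Alamar Blue reduction fluorescence at 546/580 nm; fitted both ways against DMSO so a hit may be loss or gain of signal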;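 for AC50: PBMC superantigen activated with SEB plus TSST-1 one hour after compound addition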
In short: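 Compound added to 75,000 PBMC/well for 1 h; SEB and TSST-1 then added at 20 ng/mL final each; 90 h incubation; Alamar Blue 6 h; read 546/580 nm ex/em. Activity fitted bidirectionally relative to DMSO baseline.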

[15] = read-out: Interleukin-8 (IL8), CXCL8 (gene 3576); assay: BSK_SAg_IL8: BioMAP Diversity Plus: SAg Assay for Interleukin-8 (IL8) Biomarker Activity (AID 2283094); conditions: primary human HUVEC with PBMC; actives raise or lower the signal
In short: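 Human umbilical vein endothelial cells co-cultured with peripheral blood mononuclear cells; IL-8 measured by ELISA 24 h after chemical dosing. Bidirectional concentration-response fitting used DMSO as negative control and activity baseline.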

[16] = BSK_SAg_Proliferation: Cell Proliferation Assessment in the BioMAP Diversity Plus: SAg Assay (AID 2283095); conditions: primary human HUVEC with PBMC;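 note: relative cell number as total protein by SRB absorbance in sub-confluent culture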
In short: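 Human umbilical vein endothelial cells co-cultured with peripheral blood mononuclear cells; total protein measured by sulforhodamine B staining (0.1% SRB after 10% TCA fixation), absorbance at 560 nm, at 96 h. Bidirectional fit against DMSO baseline.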

[17] = BSK_SAg_SRB: Viability Assessment in the BioMAP Diversity Plus: SAg Assay (AID 2283096); conditions: primary human HUVEC with PBMC;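 note: cells read one day after compound addition; hits may be either gain or loss of signal compared with DMSO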
In short: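 Total protein by sulforhodamine B staining, 24 h after dosing, in HUVEC–PBMC co-culture; DMSO-referenced bidirectional fitting.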

[18] = target: human CYP19A1, CYP19A1 (gene 1588) (UniProt P11511); assay: NVS_ADME_hCYP19A1: NovaScreen (NVS) CYP450-related Enzyme Activity (ADME) Assay for human CYP19A1 (AID 2283098; active = hit-call score of the fitted dose curve at least 0.9, where 1 is the maximum;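 for AC50: potency for inhibitors seen as loss of fluorescent enzyme signal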)
In short: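 Biochem, cell-free; recombinant enzyme + specific substrate; fluorescence intensity at 0.5 h post-dose; 10 uM duplicate primary, conc. series for actives; acetonitrile = negative control/baseline; positive and negative controls on every plate.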

[19] = target: human CYP1A1, CYP1A1 (gene 1543) (UniProt P04798); assay: NVS_ADME_hCYP1A1: NovaScreen (NVS) CYP450-related Enzyme Activity (ADME) Assay for human CYP1A1 (AID 2283100; active = hit-call score of the fitted dose curve at least 0.9, where 1 is the maximum)
In short: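 Cell-free fluorescence assay of recombinant human CYP1A1 activity with a specific substrate, read 1 h after dosing. Compounds were screened in duplicate at 10 uM, then hits tested in concentration-response up to 20 uM; acetonitrile served as baseline.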

Measured: AC50

Chain of Tumor necrosis factor (Homo sapiens) (P01375 whole entry, looked up): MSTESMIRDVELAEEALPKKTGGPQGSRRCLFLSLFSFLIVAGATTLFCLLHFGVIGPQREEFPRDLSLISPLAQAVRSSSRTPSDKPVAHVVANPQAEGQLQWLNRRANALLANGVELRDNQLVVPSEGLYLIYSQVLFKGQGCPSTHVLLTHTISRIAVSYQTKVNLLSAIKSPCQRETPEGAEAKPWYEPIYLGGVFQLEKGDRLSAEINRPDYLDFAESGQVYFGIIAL
Chain of E-selectin (Homo sapiens) (P16581 whole entry, looked up): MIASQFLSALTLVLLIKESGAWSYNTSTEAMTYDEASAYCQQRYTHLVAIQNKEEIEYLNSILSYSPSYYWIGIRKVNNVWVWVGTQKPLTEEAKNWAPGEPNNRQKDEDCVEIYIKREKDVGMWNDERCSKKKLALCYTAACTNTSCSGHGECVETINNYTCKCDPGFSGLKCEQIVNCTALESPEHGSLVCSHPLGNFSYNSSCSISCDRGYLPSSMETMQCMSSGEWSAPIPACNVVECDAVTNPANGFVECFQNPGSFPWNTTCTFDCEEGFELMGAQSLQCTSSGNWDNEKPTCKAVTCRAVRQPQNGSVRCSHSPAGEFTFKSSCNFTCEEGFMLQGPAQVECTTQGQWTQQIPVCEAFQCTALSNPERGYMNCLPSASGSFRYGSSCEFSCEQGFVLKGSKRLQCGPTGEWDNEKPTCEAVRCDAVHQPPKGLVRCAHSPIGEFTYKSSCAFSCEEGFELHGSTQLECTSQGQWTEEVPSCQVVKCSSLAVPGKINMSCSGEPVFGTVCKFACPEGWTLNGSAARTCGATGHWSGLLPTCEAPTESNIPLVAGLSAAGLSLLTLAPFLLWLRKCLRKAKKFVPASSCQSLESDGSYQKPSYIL
Chain of human CYP19A1, CYP19A1 (gene 1588) (P11511 whole entry, looked up): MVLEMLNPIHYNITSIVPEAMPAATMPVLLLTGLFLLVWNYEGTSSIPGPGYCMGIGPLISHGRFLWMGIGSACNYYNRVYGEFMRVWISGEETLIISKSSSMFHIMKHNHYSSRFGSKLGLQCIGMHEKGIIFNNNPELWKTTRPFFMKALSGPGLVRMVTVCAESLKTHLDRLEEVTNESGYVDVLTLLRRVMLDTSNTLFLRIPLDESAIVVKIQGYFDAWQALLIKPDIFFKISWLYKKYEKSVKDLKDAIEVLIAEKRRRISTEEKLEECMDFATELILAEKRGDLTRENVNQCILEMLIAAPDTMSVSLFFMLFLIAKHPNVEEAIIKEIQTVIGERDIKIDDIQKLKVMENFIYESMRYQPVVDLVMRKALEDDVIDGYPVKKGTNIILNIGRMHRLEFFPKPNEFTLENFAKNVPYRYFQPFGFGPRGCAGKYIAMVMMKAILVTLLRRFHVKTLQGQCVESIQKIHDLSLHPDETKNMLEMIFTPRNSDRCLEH
Chain of human CYP1A1, CYP1A1 (gene 1543) (P04798 whole entry, looked up): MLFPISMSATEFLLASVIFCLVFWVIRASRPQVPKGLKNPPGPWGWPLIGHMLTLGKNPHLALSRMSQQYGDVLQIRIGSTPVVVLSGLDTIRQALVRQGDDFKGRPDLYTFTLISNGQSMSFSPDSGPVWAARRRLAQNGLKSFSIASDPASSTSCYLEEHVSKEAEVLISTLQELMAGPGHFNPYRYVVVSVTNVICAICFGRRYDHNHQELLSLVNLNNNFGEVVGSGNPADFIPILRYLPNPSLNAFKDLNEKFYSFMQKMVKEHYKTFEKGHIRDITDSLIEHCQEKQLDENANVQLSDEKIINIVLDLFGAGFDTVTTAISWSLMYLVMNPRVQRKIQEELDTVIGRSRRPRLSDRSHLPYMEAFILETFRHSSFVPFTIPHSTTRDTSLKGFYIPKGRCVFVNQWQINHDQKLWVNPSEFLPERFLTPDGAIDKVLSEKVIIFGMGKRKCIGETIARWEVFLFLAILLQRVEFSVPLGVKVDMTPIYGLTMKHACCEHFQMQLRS

CC(C)(C)C(O)/C(=C\c1ccc(Cl)cc1Cl)n1cncn1 (stereo not drawn)
inactive: [5] | [6] | [13] | [14]
active: [1] 33.2 µM | [2] 30.5 µM | [3] 0.994 µM | [4] 20.6 µM | [7] 27.6 µM | [8] 27.5 µM | [9] 25.6 µM | [10] 15.8 µM | [11] 31.8 µM | [12] 27.3 µM | [15] 32.2 µM | [16] 29.2 µM | [17] 29.9 µM | [18] 4.73 µM | [19] 0.705 µM

CC1(C)C(C=C(Cl)Cl)C1C(=O)OC(C#N)c1ccc(F)c(Oc2ccccc2)c1 (stereo not drawn)
active: [3] 5.22 µM | [11] 7.41 µM | [16] 29.9 µM | [17] 14.2 µM
not listed: [19]
inactive: all other assays above

O=C1c2ccccc2C(=O)N1SC(Cl)(Cl)Cl
active: [6] 32 µM | [16] 23.4 µM | [18] 1.01 µM
not listed: [19]
inactive: all other assays above

CNC(=O)Oc1ccccc1OC(C)C
not listed: [18] | [19]
inactive: all other assays above

CNC(=O)/C=C(\C)OP(=O)(OC)OC
not listed: [18] | [19]
inactive: all other assays above

CCCN(CCOc1c(Cl)cc(Cl)cc1Cl)C(=O)n1ccnc1
active: [3] 0.42 µM | [4] 20 µM | [6] 0.875 µM | [8] 30.7 µM | [9] 27.8 µM | [10] 14.9 µM | [11] 29.6 µM | [12] 20.6 µM | [13] 32.5 µM | [14] 20 µM | [15] 15.5 µM | [16] 30.4 µM | [18] 0.784 µM | [19] 0.453 µM
inactive: [1] | [2] | [5] | [7] | [17]
